These results are taken from article PMC5540273 (PLoS ONE, 2017).

Among the test systems are CDK8; CDK9; CDKL1; CDKL2; CDKL3; CDKL5; CHEK1; CHEK2; CIT; CLK1.
Holding throughout (conditions): concentration: 1 μM, replicates: in singlicate; n = 1
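Also: KINOMEscan kinase panel screen.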

Regarding `NCCC(NC(=O)c1cc(Br)c(-c2ccnc3[nH]ccc23)s1)c1ccccc1.O=C(O)C(F)(F)F.O=C(O)C(F)(F)F` (stereo not shown) [GSK1307810], the “%Inh” value turned out to be 100% with CDK8; 35% in the test on CDK9; 2% with CDKL1; 0% in the test with CDKL2; 0% with CDKL3; 0% with CDKL5. Besides, the “%Inh” value was determined as 0% in the test on CHEK1, 41% in the test on CHEK2, 98.5% with CIT and 41% in the test on CLK1.

As for `CN(C)CCOc1ccc(-c2cc(-c3ccc(Cl)c(O)c3)c(-c3ccncc3)[nH]2)cc1.Cl.Cl` [SB-684387], the “%Inh” value amounted to 38% in the test with CDK8; 18% in the test with CDK9; 28% with CDKL1; 39% with CDKL2; 0% with CDKL3; 0% in the test with CDKL5. Besides, the “%Inh” value in the test with CHEK1 is reported as 7%; with CHEK2, 33%; with CIT, 90.8%; in the test with CLK1, 32%.

On to `COc1cccc(C2=C(Nc3cccc(O)c3)C(=O)NC2=O)c1` [SB-390771], for which the “%Inh” value in the test with CDK8 amounted to 17%; in the test on CDK9 it was 0%; in the test on CDKL1, 86%; in the test on CDKL2, 7%; with CDKL3 it was 0%; in the test with CDKL5, 0%. In addition, the “%Inh” value in the test with CHEK1 is given as 0%; in the test with CHEK2 it was 0%; with CIT, 4%; in the test with CLK1, 73%.

As to `N#CC1(c2cccc(C(=O)Nc3cccc(Oc4ccc5nc(NC(=O)C6CC6)sc5n4)c3)c2)CC1`, the “%Inh” value in the test on CDK8 stood at 35%; in the test with CDK9, 0%; in the test with CDKL1, 14%; with CDKL2, 95.8%; in the test with CDKL3, 79%; in the test on CDKL5, 0%. Also, the “%Inh” value with CHEK1 is 0%; in the test with CHEK2, 0%; with CIT, 94.2%; with CLK1, 8%.

Turning to `COc1cccc2c(-c3ccncc3)c(-c3ccc(F)cc3)nn12` [GW468513], the “%Inh” value in the test with CDK8 is on record as 42%; in the test with CDK9 it was 0%; in the test on CDKL1 it was 2%; in the test with CDKL2, 38%; in the test on CDKL3, 0%; in the test with CDKL5, 0%. The “%Inh” value with CHEK1 is 0%; with CHEK2, 0%; in the test on CIT, 98%; in the test on CLK1 it was 6%.

With `COC(=O)Nc1nc2cc(Oc3ccc(NC(=O)Nc4cccc(SC)c4)cc3)ccc2[nH]1.Cl` [GW697999], the “%Inh” value with CDK8 was found to be 47%; in the test on CDK9, 0%; in the test with CDKL1, 21%; in the test on CDKL2 it was 86%; in the test with CDKL3 it was 0%; in the test on CDKL5, 0%. Also, the “%Inh” value is 2% in the test on CHEK1, 28% with CHEK2, 98% in the test with CIT and 19% in the test on CLK1.

With `Cc1ccc(-c2ccc3occ(-c4ccc(S(C)=O)cc4)c3c2)nn1` (stereo not shown), the “%Inh” value with CDK8 was found to be 0%; with CDK9, 0%; with CDKL1 it was 35%; in the test on CDKL2 it was 0%; in the test with CDKL3 it was 13%; in the test on CDKL5, 0%. For the same compound, the “%Inh” value with CHEK1 is on record as 0%; in the test with CHEK2, 11%; with CIT it was 0%; in the test on CLK1, 0%.

For `Cc1ccc(O)cc1Nc1ccnc2cc(-c3ccc(CN4CCCCC4)o3)ccc12` [GW557777], the “%Inh” value is reported as 0% in the test on CDK8; 0% with CDK9; 7% in the test with CDKL1; 0% in the test with CDKL2; 5% with CDKL3; 0% with CDKL5. Besides, the “%Inh” value amounted to 13% in the test with CHEK1, 0% in the test with CHEK2, 40% with CIT and 24% in the test on CLK1.

In the case of `Nc1cccc(-c2ccc3c(N)n[nH]c3c2)c1` [GSK2193613], the “%Inh” value came out at 42% in the test on CDK8; 3% in the test with CDK9; 19% in the test on CDKL1; 23% with CDKL2; 0% with CDKL3; 0% in the test with CDKL5. Further, the “%Inh” value is 0% in the test with CHEK1, 6% with CHEK2, 30% with CIT and 43% in the test with CLK1.

`Fc1cc(Cl)ccc1Nc1ccnc2cc(-c3ccc(CN4CCOCC4)o3)ccc12` [GW560109]: the “%Inh” value with CDK8 was 0%; in the test with CDK9, 0%; in the test on CDKL1 it was 0%; in the test on CDKL2 it was 58%; in the test on CDKL3 it was 0%; with CDKL5, 0%. In addition, the “%Inh” value is reported as 12% in the test on CHEK1, 46% in the test on CHEK2, 43% with CIT and 17% in the test with CLK1.

With `Cc1ccccc1CC(=O)N1CCc2cc(-c3cn(C)c4ncnc(N)c34)ccc21` [GSK2603346], the “%Inh” value was determined as 83% in the test with CDK8; 0% with CDK9; 0% with CDKL1; 17% with CDKL2; 0% with CDKL3; 0% in the test on CDKL5. For the same compound, the “%Inh” value stood at 18% with CHEK1, 0% in the test with CHEK2, 32% in the test on CIT and 15% in the test with CLK1.

Regarding `Cc1cccc(Nc2nc(NCCN)ncc2C(N)=O)c1` [GSK1292139], the “%Inh” value in the test with CDK8 is recorded as 37%; with CDK9, 0%; in the test on CDKL1, 0%; in the test on CDKL2 it was 7%; in the test on CDKL3 it was 0%; in the test on CDKL5 it was 0%. Also, the “%Inh” value was determined as 82% in the test on CHEK1, 75% in the test on CHEK2, 80% in the test with CIT and 23% in the test with CLK1.

As to `Cc1ccc(NC(=O)c2cccc(N3CCCCC3)c2)cc1-c1ccc(C(=O)NCC2CC2)cc1` [GSK1917008], the “%Inh” value in the test on CDK8 is on record as 10%; in the test with CDK9, 0%; in the test with CDKL1, 7%; with CDKL2, 16%; in the test on CDKL3, 0%; in the test on CDKL5 it was 7%. Moreover, the “%Inh” value in the test with CHEK1 is reported as 100%; in the test on CHEK2, 0%; in the test with CIT, 86%; with CLK1, 22%.
